Data on 8 molecules can be found in PubChem BioAssay (NCI).

Molecules are shown by their SMILES. About 83,000 compounds went through this panel and 20% of them were active in at least one assay; those are over-represented in the sample as a whole.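 Plates (96-well) were seeded with cells, treated with compound at one concentration, and incubated for 48 hours before percent growth was determined.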 Values without a mark were called inactive. Calls of active or inactive are those of the source. How the source made its calls: active means growth percent below 10; inactive means the rest.

Some test systems named below: NCI-H23 lung; NCI-H226 lung; NCI-H322M lung; HOP-62 NSCLC; NCI-H460 lung; HOP-92 NSCLC; NCI-H522 lung; A549/ATCC NSCLC; 786-0 renal; COLO 205 colon; DU-145 prostate; K-562 leukemia; MALME-3M melanoma; MDA-MB-231 breast; SF-268 CNS; SF-295 CNS; SF-539 CNS; M14 melanoma; RXF 393 renal.
Holding throughout (experiment): NCI-60 one-dose screen, 48 h (100 = growth as untreated, 0 = no growth, -100 = all killed)
Conditions in all cases: 10 µM unless noted

Consider `CC(CCCC(=O)O)c1ccoc1` (stereo unspecified), for which the growth with NCI-H23 lung was 97.7%; in the assay on NCI-H226 lung, 102%; in the assay with NCI-H322M lung, 99.8%; in the assay with HOP-62 NSCLC, 101%; in the assay on NCI-H460 lung, 110%; with HOP-92 NSCLC, 108%. Moreover, the growth in the assay with NCI-H522 lung is 83.2%; in the assay with A549/ATCC NSCLC it was 100%; in the assay on 786-0 renal it was 98.8%; with COLO 205 colon it was 101%; in the assay with DU-145 prostate it was 103%; with K-562 leukemia, 103%. Besides, the growth in the assay on MALME-3M melanoma was 96.8%; in the assay on MDA-MB-231 breast, 109%; with SF-268 CNS, 95.8%; with SF-295 CNS, 95.4%; with SF-539 CNS, 102%; in the assay with M14 melanoma, 97.2%.
For `Cc1cc(N(CCNc2ccnc3cc(Cl)ccc23)Cc2cccs2)nc(Cl)n1`, the growth with NCI-H23 lung was 0.24% (active); with NCI-H226 lung, -30.2% (active); in the assay on NCI-H322M lung it was -24.7% (active); in the assay with HOP-62 NSCLC it was -29.4% (active); in the assay with NCI-H460 lung it was -10.7% (active); with HOP-92 NSCLC, -27.9% (active). Besides, the growth in the assay with NCI-H522 lung was -49.1% (active); in the assay on A549/ATCC NSCLC it was 15.8%; in the assay on 786-0 renal, -97.6% (active); with COLO 205 colon, -75.3% (active); in the assay with DU-145 prostate, 23.9%; with K-562 leukemia, -50.9% (active). The growth is -29.4% (active) with MALME-3M melanoma; -35.7% (active) in the assay on MDA-MB-231 breast; -63.3% (active) in the assay with RXF 393 renal; 19.3% in the assay with SF-268 CNS; -44.6% (active) with SF-295 CNS; -92.2% (active) with SF-539 CNS. In the assay with M14 melanoma, the growth is -67.3% (active).
Consider `Cc1ccc(NC(=O)NC(=O)CSc2nc3ccccc3nc2C)cc1`, for which the growth was 42.6% with NCI-H23 lung; 59.4% with NCI-H226 lung; 95.1% in the assay with NCI-H322M lung; 45% in the assay on HOP-62 NSCLC; 64.9% in the assay on NCI-H460 lung; 36.1% in the assay with HOP-92 NSCLC. For the same molecule, the growth was 40.8% in the assay on NCI-H522 lung; 70.2% with A549/ATCC NSCLC; -16.3% (active) in the assay with 786-0 renal; 81.1% in the assay with COLO 205 colon; 85% with DU-145 prostate; 44.8% in the assay with K-562 leukemia. Besides, the growth in the assay with MALME-3M melanoma was 71.1%; in the assay on MDA-MB-231 breast, 73.1%; with RXF 393 renal, 90.4%; with SF-268 CNS, 86.5%; with SF-295 CNS it was 43.7%; in the assay with SF-539 CNS it was 65.5%. The growth with M14 melanoma is 74.9%.
Regarding `COC(=O)[C@]12CC[C@@H](C)[C@H](C)[C@@H]1C1=CC[C@@H]3[C@@]4(C)C(C#N)=CC(C)=C4CC[C@@]3(C)[C@]1(C)CC2`, the growth was 78.2% in the assay on NCI-H23 lung; 82.7% in the assay on NCI-H226 lung; 108% with NCI-H322M lung; 113% in the assay on HOP-62 NSCLC; 89.3% in the assay with NCI-H460 lung; 91.7% in the assay with HOP-92 NSCLC. In addition, the growth in the assay with NCI-H522 lung is 78.1%; with A549/ATCC NSCLC, 92.2%; with 786-0 renal it was 93%; in the assay on COLO 205 colon, 86.1%; in the assay with DU-145 prostate it was 99.3%; with K-562 leukemia it was 84.5%. Besides, the growth in the assay on MALME-3M melanoma was 87.5%; in the assay with MDA-MB-231 breast, 85.4%; in the assay with SF-268 CNS, 85.3%; with SF-295 CNS it was 85.4%; in the assay on SF-539 CNS it was 91.8%; in the assay with M14 melanoma it was 77.2%.
As to `COC(=O)[C@]12CC[C@@H](C)[C@H](C)[C@@H]1C1=CC[C@@H]3[C@@]4(C)C(c5cnco5)=C[C@@](C)(CO)C4=CC[C@@]3(C)[C@]1(C)CC2`, the growth in the assay with NCI-H23 lung is 47.8%; with NCI-H226 lung, 60%; in the assay on NCI-H322M lung, 86.5%; in the assay with HOP-62 NSCLC it was 93.7%; with NCI-H460 lung, 8.07% (active); in the assay with HOP-92 NSCLC, 41.8%. The growth was 33.9% with NCI-H522 lung; 47.1% in the assay with A549/ATCC NSCLC; 70.5% in the assay with 786-0 renal; 27.2% in the assay with COLO 205 colon; 29.4% in the assay with DU-145 prostate; 30.8% in the assay on K-562 leukemia. In addition, the growth in the assay with MALME-3M melanoma was 87.6%; in the assay with MDA-MB-231 breast it was 58.8%; in the assay on SF-268 CNS it was 63%; in the assay with SF-295 CNS, 31.2%; in the assay with SF-539 CNS, 66.4%; in the assay with M14 melanoma, 63.4%.
Take `COc1cc(-c2nc(C(=O)NCC(=O)O)nn2-c2ccc(Cl)cc2)cc(OC)c1OC`: the growth in the assay on NCI-H23 lung was 97.5%; in the assay with NCI-H226 lung, 87.1%; with NCI-H322M lung it was 102%; in the assay with HOP-62 NSCLC, 104%; in the assay on NCI-H460 lung it was 110%; with HOP-92 NSCLC, 106%. Besides, the growth was 97.1% in the assay on NCI-H522 lung; 96.6% with A549/ATCC NSCLC; 103% in the assay on 786-0 renal; 108% in the assay with COLO 205 colon; 111% in the assay on DU-145 prostate; 89.4% with K-562 leukemia. The growth in the assay on MALME-3M melanoma is 111%; in the assay on MDA-MB-231 breast, 106%; in the assay with SF-268 CNS, 108%; in the assay with SF-295 CNS, 95.2%; with SF-539 CNS, 102%.
On to `COC(=O)CCCNc1c(-c2c(O)c(O)cc3c(O)c(-c4c(C)cc5c(-c6nc7ccccn7c6NCCCC(=O)OC)c(O)c(O)cc5c4O)c(C)cc23)nc2ccccn12`, for which the growth was 6.48% (active) with NCI-H23 lung; 64.8% with NCI-H226 lung; 93.2% in the assay on NCI-H322M lung; 37.1% with HOP-62 NSCLC; 6.59% (active) with NCI-H460 lung; 55.3% in the assay on HOP-92 NSCLC. The growth was 1.98% (active) with NCI-H522 lung; 23.4% in the assay on A549/ATCC NSCLC; 67.6% in the assay with 786-0 renal; 87% in the assay with COLO 205 colon; 29.6% in the assay with DU-145 prostate; 11% in the assay with K-562 leukemia. Besides, the growth was 39.9% in the assay with MALME-3M melanoma; 56.1% in the assay on MDA-MB-231 breast; 32.9% with RXF 393 renal; 25.3% in the assay on SF-268 CNS; 26.4% in the assay on SF-295 CNS; 2.01% (active) in the assay on SF-539 CNS. In addition, the growth in the assay with M14 melanoma is 60.3%.
With `COc1c(C(NC(=O)c2ccccc2)c2sccc2C)cc(Cl)c2cccnc12` (stereo unspecified), the growth in the assay with NCI-H23 lung was 100%; in the assay with NCI-H226 lung, 89.1%; in the assay with NCI-H322M lung, 99.8%; in the assay with HOP-62 NSCLC, 88.2%; in the assay on NCI-H460 lung, 106%; with HOP-92 NSCLC it was 104%. Besides, the growth with NCI-H522 lung is 72.4%; in the assay on A549/ATCC NSCLC, 75.7%; with 786-0 renal it was 98.9%; in the assay on COLO 205 colon it was 121%; in the assay with DU-145 prostate it was 108%; with K-562 leukemia it was 105%. The growth in the assay with MALME-3M melanoma is 108%; with MDA-MB-231 breast, 88.4%; in the assay on SF-268 CNS, 100%; with SF-295 CNS it was 103%; in the assay on SF-539 CNS, 106%; with M14 melanoma it was 103%.
